Measured values: the supplement of paper PMC3724861
This excerpt belongs to a sample that is enriched for hits. The true hit rate is not given.

The sequences below were run on T1, Caupolican (Caup) homeodomain DNA-binding domain (assay: PBM E-score (8-mer, recovered from the published 9-mer minima) (E-score (dimensionless, -0.5 to 0.5)); Drosophila protein; higher = stronger relative binding preference, active = 0.31 or more).
T1 sequence: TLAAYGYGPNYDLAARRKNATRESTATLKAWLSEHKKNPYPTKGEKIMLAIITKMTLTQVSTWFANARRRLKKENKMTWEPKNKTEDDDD
Outline: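 An enrichment score, with higher meaning stronger, expresses relative binding preference for each short DNA word. The protein used was Caup's homeodomain DNA-binding domain (residues 214-303), produced by in vitro transcription and translation and tested at 100 nM on custom-designed protein binding microarrays. The 8-mer values were recovered from published 9-mer scores, each equal to the lower of its two constituent 8-mer scores.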

| Sequence | PBM E-score |
| --- | --- |
| GCCCAGCC | -0.262 (inactive) |
| GAATCCCC | -0.127 (inactive) |
| AACTACAG | 0.177 (inactive) |
| ACTGTATA | 0.143 (inactive) |
| ACCTACCT | -0.066 (inactive) |
| AGGTGGCC | -0.286 (inactive) |
| CCACTAGG | -0.169 (inactive) |
| GTATTACA | 0.288 (inactive) |
| ATGTTCAG | 0.295 (inactive) |
| GTATAACA | 0.338 (active) |
| CTGTACGA | 0.203 (inactive) |
| ATACACAC | 0.256 (inactive) |
| TCAACAAA | 0.157 (inactive) |
| ACCATGGC | 0.0502 (inactive) |
| CTATATTA | 0.168 (inactive) |
| ATTAGCGG | -0.0813 (inactive) |
| AACTTCAT | 0.108 (inactive) |
| AATGTGTA | 0.311 (active) |
| ATTTGGAC | 0.134 (inactive) |
| AAACACGT | 0.312 (active) |
| AGTACAGC | 0.167 (inactive) |
| CCGATCGA | -0.133 (inactive) |
| AATAGAGA | 0.041 (inactive) |
| TATTACGA | 0.162 (inactive) |

| Sequence | PBM E-score |
| --- | --- |
| AAAGGTTG | -0.00255 (inactive) |
| ACAGTACA | 0.331 (active) |
| AGTAACGA | 0.107 (inactive) |
| ACCATGCA | 0.0966 (inactive) |
| CTGACACA | 0.2 (inactive) |
| GCAACAAA | 0.15 (inactive) |
| ATATGTAA | 0.34 (active) |
| ATTGCCCG | -0.0341 (inactive) |
| ACGACTGC | -0.0879 (inactive) |
| ATTACAAG | ≥ 0.427 (active) |
| CTGACATC | 0.28 (inactive) |
| AACACATC | 0.202 (inactive) |
| CGGGAAAA | -0.0322 (inactive) |
| ACATGCCT | 0.254 (inactive) |
| GTCATGTA | 0.43 (active) |
| ACTGCCTG | -0.0684 (inactive) |
| ATTGTCCG | 0.122 (inactive) |
| AGGCTTTC | -0.088 (inactive) |
| TGAGCAAA | 0.0543 (inactive) |
| ACATGTGG | 0.308 (inactive) |
| GACAAGTC | 0.236 (inactive) |
| AGCACTGA | -0.0101 (inactive) |
| CGATTCAG | -0.0377 (inactive) |
| ATTTACAG | 0.137 (inactive) |

| Sequence | PBM E-score |
| --- | --- |
| CATGTTTA | 0.399 (active) |
| ATGATGTC | 0.312 (active) |
| CTCCGGAA | -0.126 (inactive) |
| ACTACAAT | 0.19 (inactive) |
| CATCTGAC | 0.0423 (inactive) |
| CCAATGGA | -0.156 (inactive) |
| ATGTCACC | 0.279 (inactive) |
| AAATACAG | 0.132 (inactive) |
| CATACAAG | 0.3 (inactive) |
| GTCAACAA | 0.285 (inactive) |
| CGCCCCAG | -0.238 (inactive) |
| AAGGCGCG | -0.205 (inactive) |
| AGGTAGGA | -0.0302 (inactive) |
| ACATGCTC | 0.334 (active) |
| AGCCCACT | -0.166 (inactive) |
| GTTGTCCA | ≥ 0.336 (active) |
| TTGTCAAA | 0.316 (active) |
| GGAGGGAA | -0.186 (inactive) |
| ATAAAGGC | -0.111 (inactive) |
| GTATAAGA | 0.112 (inactive) |
| ATTACACA | ≥ 0.332 (active) |
| CGGGCTTC | -0.289 (inactive) |
| AAAGCCGA | -0.139 (inactive) |
| CCACAGGA | -0.0146 (inactive) |

| Sequence | PBM E-score |
| --- | --- |
| ACAAGACG | 0.257 (inactive) |
| CATGGATA | 0.157 (inactive) |
| GCATTAGC | -0.144 (inactive) |
| CGGATGGC | -0.0761 (inactive) |
| GATGTACA | 0.404 (active) |
| AGGACATC | 0.233 (inactive) |
| AATGTATA | 0.271 (inactive) |
| ACAAATGT | ≥ 0.311 (active) |
| ATCGTTCG | 0.0642 (inactive) |
| CACTCTGA | 0.0251 (inactive) |
| CTTGGTAA | 0.0467 (inactive) |
| TAGTGTGA | 0.108 (inactive) |
| CTAACAAC | 0.278 (inactive) |
| GATGTAGC | 0.166 (inactive) |
| AAATGCAA | 0.0939 (inactive) |
| ATAGACAC | 0.259 (inactive) |
| GGAGGCAC | -0.154 (inactive) |
| AGGAACGC | -0.132 (inactive) |
| ACGTATCG | 0.15 (inactive) |
| TGAGTGCA | -0.0812 (inactive) |
| ATAACAGC | 0.148 (inactive) |
| CACACGGA | 0.00106 (inactive) |
| GTCGCTTA | 0.0465 (inactive) |
| AACAACGT | 0.252 (inactive) |

| Sequence | PBM E-score |
| --- | --- |
| AAGTACTA | 0.197 (inactive) |
| CCATCAGA | -0.105 (inactive) |
| GATAATCA | 0.0651 (inactive) |
| ATGTAACA | 0.429 (active) |
| GAACTACA | 0.314 (active) |
| ATGTAAGA | 0.332 (active) |
| GCAGGTTA | -0.0457 (inactive) |
| AGCACGCC | -0.187 (inactive) |
| ACTTACAC | 0.245 (inactive) |
| AGGTTACA | 0.191 (inactive) |
| AATACACC | 0.292 (inactive) |
| GAACAATA | 0.166 (inactive) |
| GCATTGGC | -0.14 (inactive) |
| AATGAACA | 0.317 (active) |
| AATGTAAG | 0.214 (inactive) |
| ACATGACC | 0.303 (inactive) |
| CCATGTTC | 0.368 (active) |
| GATGAATC | 0.106 (inactive) |
| ACCATAAT | 0.119 (inactive) |
| ATATGATG | 0.183 (inactive) |
| AAGAACAG | 0.172 (inactive) |
| TCTTGTCA | 0.329 (active) |
| ATACCAGC | -0.0192 (inactive) |
| ATCCTCCG | -0.0647 (inactive) |

| Sequence | PBM E-score |
| --- | --- |
| AATGTCGG | 0.119 (inactive) |
| AGACAACT | 0.191 (inactive) |
| AGTGGGTC | -0.178 (inactive) |
| ACACAATG | 0.273 (inactive) |
| CGCTTTAC | 0.0463 (inactive) |
| ACAGGTAT | 0.203 (inactive) |
| ACATATAG | 0.256 (inactive) |
| TACAACGA | 0.267 (inactive) |
| TCAGTACA | 0.313 (active) |
| CTGTAATA | 0.193 (inactive) |
| AACAAAAT | 0.209 (inactive) |
| CTCTGTAA | 0.12 (inactive) |
| AATGTCGA | 0.212 (inactive) |
| ATGTGTTG | 0.34 (active) |
| ATACAGGA | 0.13 (inactive) |
| ATGTCCAG | 0.2 (inactive) |
| ATGATGGA | 0.0619 (inactive) |
| CCATGTCA | 0.398 (active) |
| AAATGTCT | 0.106 (inactive) |
| AATATTGG | 0.0704 (inactive) |
| GTTAAGGA | 0.00704 (inactive) |
| CGTGTAAC | 0.321 (active) |
| AATTTACA | 0.328 (active) |
| ACGGTGGC | -0.158 (inactive) |

| Sequence | PBM E-score |
| --- | --- |
| AATACATT | 0.225 (inactive) |
| ACGACAAT | 0.186 (inactive) |
| ATAATCAG | 0.101 (inactive) |
| GCCGTGAA | -0.0891 (inactive) |
| TGACAGCA | 0.185 (inactive) |
| ACATGGTG | 0.366 (active) |
| CTGTTACC | 0.142 (inactive) |
| AATCGAGC | 0.0234 (inactive) |
| ATTTACAC | 0.259 (inactive) |
| ACCTTGTC | 0.306 (inactive) |
| AACACAAT | ≥ 0.319 (active) |
| GTACAACA | 0.429 (active) |
| ATCCATGA | 0.0343 (inactive) |
| AACATGCA | 0.392 (active) |
| GCCTGGCC | -0.292 (inactive) |
| AAACGTGG | -0.051 (inactive) |
| CTGTAATC | 0.162 (inactive) |
| CTATGTGC | 0.0747 (inactive) |
| ACCTACAA | 0.171 (inactive) |
| ATGTACAC | 0.441 (active) |
| CAAGCTGG | -0.105 (inactive) |
| AATACAGA | 0.18 (inactive) |
| TGTTAACA | 0.371 (active) |
| TCGTGAAA | 0.00205 (inactive) |

| Sequence | PBM E-score |
| --- | --- |
| TAACAAGA | 0.298 (inactive) |
| CACATGAC | 0.242 (inactive) |
| CAGCTAGG | -0.046 (inactive) |
| GTAAGGAA | 0.0866 (inactive) |
| ATCGTGCA | 0.127 (inactive) |
| ACAAAAAC | 0.117 (inactive) |
| AATGACAA | 0.346 (active) |
| AGTTGTTC | 0.261 (inactive) |
| GACATATC | 0.256 (inactive) |
| CGCACAAC | 0.0805 (inactive) |
| AGCGACAA | 0.228 (inactive) |
| CACGTAAG | 0.0839 (inactive) |
| CACCGAAC | 0.0165 (inactive) |
| ATTAGATG | 0.235 (inactive) |
| GCATACAA | 0.247 (inactive) |
| AAATCTAA | 0.0434 (inactive) |
| CTCACAAG | 0.0655 (inactive) |
| CATGTTGG | 0.285 (inactive) |
| CATGTCAG | 0.413 (active) |
| GCACATAA | 0.0651 (inactive) |
| CAAGTATC | 0.148 (inactive) |
| AGATCGGC | -0.152 (inactive) |
| AACACGAC | 0.321 (active) |
| AATTACAA | 0.396 (active) |

| Sequence | PBM E-score |
| --- | --- |
| CACACGGG | -0.0095 (inactive) |
| GTTTAGAA | 0.121 (inactive) |
| GAAGTGAC | 0.0523 (inactive) |
| ATGTACGA | 0.395 (active) |
| GGGTGTGA | -0.0838 (inactive) |
| AATCGTGC | 0.105 (inactive) |
| GCCATGTA | 0.346 (active) |
| ACATAACC | 0.22 (inactive) |
| CTTGTGCA | 0.18 (inactive) |
| GGGGTAAC | -0.00369 (inactive) |
| ATTACAGA | 0.208 (inactive) |
| GCGTAGTA | 0.0285 (inactive) |
| ATCAACAA | 0.289 (inactive) |
| GTTAGGAA | 0.0363 (inactive) |
| AATTACAT | 0.385 (active) |
| TTACAAAA | 0.203 (inactive) |
| GACATCGA | 0.24 (inactive) |
| TCCAGTCA | -0.102 (inactive) |
| ACGGGTAC | 0.103 (inactive) |
| CTGACTGC | -0.0466 (inactive) |
| GATTTTAC | 0.156 (inactive) |
| AATGAACC | -0.0632 (inactive) |
| AAGTAGCG | -0.0607 (inactive) |
| AAGGTCTC | -0.0943 (inactive) |

| Sequence | PBM E-score |
| --- | --- |
| ACAAGACA | ≥ 0.352 (active) |
| CGACAAGC | 0.224 (inactive) |
| CGTGAACA | 0.206 (inactive) |
| CTATTGGA | 0.00708 (inactive) |
| ACATTACA | ≥ 0.37 (active) |
| AATGTAAT | 0.303 (inactive) |
| CTACAACA | 0.332 (active) |
| TAGTTTAA | 0.218 (inactive) |
| AAACATTT | 0.252 (inactive) |
| AAGCGCGA | -0.033 (inactive) |
| AGTTACCA | 0.113 (inactive) |
| AGCGTGTC | 0.231 (inactive) |
| ACAGTTCA | 0.0978 (inactive) |
| CTTTGACA | 0.223 (inactive) |
| TGATGACA | 0.279 (inactive) |
| ATGCAGCC | 0.00431 (inactive) |
| CTTATGTA | 0.345 (active) |
| CGTTTTCC | 0.0392 (inactive) |
| AGGCGTCG | -0.157 (inactive) |
| CTCTAAAG | -0.0918 (inactive) |
| CATTACAG | 0.226 (inactive) |
| ACATAAAT | 0.318 (active) |
